Experimental data from the supplement of paper PMC10849652.
Of roughly 7,900 targets only a part is listed; those with a hit were picked by preference. About 0.6% of all pairs of compound and target were hits.

How the values were obtained:
Test in all cases: log2 fold change, soluble protein after heating vs DMSO (PISA); higher = thermal stabilisation; K562 cells, 10 uM, 30 min; active = over 0.2 and 3.5 SD of the protein, either way, in both replicates (recomputed)
[1] = compound: CC1=C(C=C(C=C1)NC(=O)C2=CC(=CC=C2)C(C)(C)C#N)NC3=CC4=C(C=C3)N=CN(C4=O)C
How it was run: (§1)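 Quantification of soluble protein used TMTpro 16plex LC-MS/MS, with channel sums equalised. Samples were the supernatant after 21,000xg for 90 min of pooled aliquots from K562 cells (2×10^6 cells/mL) treated with 10 μM compound for 30 min, heated for 3 min over 48°C-58°C, and extracted in PBS with 0.5% NP-40 at 4°C. Values, from duplicates, describe thermal stability against control samples on a log2 fold-change scale.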

[2] = compound: CC1=C(C=C(C=C1)NC(=O)C2=CC(=CC=C2)N(C)C)NC(=O)C3=CC=C(C=C3)O
How it was run: as §1

[3] = compound: CC1=CC=C(C=C1)SC2=C3C=C(SC3=CN=C2)C(=O)N
How it was run: as §1

[4] = compound: CC1=NC(=CC=C1)C2=C(N=C(N2)C(C)(C)C)C3=CC4=NC=CN=C4C=C3
How it was run: as §1

Nexturastat A = compound: CCCCN(Cc1ccc(C(=O)NO)cc1)C(=O)Nc1ccccc1 [Nexturastat A]
How it was run: as §1

vemurafenib = compound: CCCS(=O)(=O)Nc1ccc(F)c(C(=O)c2c[nH]c3ncc(-c4ccc(Cl)cc4)cc23)c1F [vemurafenib]
How it was run: as §1

[5] = compound: CCCS(=O)(=O)Nc1ccc(F)c(C(=O)c2c[nH]c3ncc(Cl)cc23)c1F
How it was run: as §1

[6] = compound: CCCc1cc(C)[nH]c(=O)c1CNC(=O)c1cc(-c2ccnc(N3CCN(C)CC3)c2)cc2c1cnn2C(C)C
How it was run: as §1

givinostat = compound: CCN(CC)Cc1ccc2cc(COC(=O)Nc3ccc(C(=O)NO)cc3)ccc2c1 [givinostat]
How it was run: as §1

barasertib = compound: CCN(CCCOc1ccc2c(Nc3cc(CC(=O)Nc4cccc(F)c4)[nH]n3)ncnc2c1)CCOP(=O)(O)O [barasertib]
How it was run: as §1

Measured: log2 fold change

CCAR1 (UniProt Q8IX12)
inactive: [1] 0.03 | [2] -0.046 | [3] -0.001 | [4] -0.017 | Nexturastat A 0.071 | vemurafenib 0.007 | [5] 0.006 | [6] -0.045 | givinostat 0.027 | barasertib -0.04

CCNB1 (UniProt P14635)
inactive: [1] 0.021 | [2] -0.043 | [3] 0.011 | [4] 0 | Nexturastat A 0.017 | vemurafenib 0.03 | [5] 0.008 | [6] -0.033 | givinostat 0.007 | barasertib -0.007

CPQ (UniProt Q9Y646)
inactive: [1] 0.001 | [2] 0.025 | [3] -0.005 | [4] -0.005 | Nexturastat A -0.016 | vemurafenib 0.043 | [5] 0.006 | [6] 0.024 | givinostat 0.011 | barasertib -0.002

COX6B1 (UniProt P14854)
inactive: [1] -0.006 | [2] -0.144 | [3] 0.136 | [4] 0.016 | Nexturastat A -0.001 | vemurafenib 0.015 | [5] -0.005 | [6] -0.069 | givinostat -0.025 | barasertib 0.085

CDK5 (UniProt Q00535)
inactive: [1] -0.053 | [2] -0.009 | [3] 0.001 | [4] -0.008 | Nexturastat A -0.002 | vemurafenib 0.031 | [5] 0.058 | [6] 0.078 | givinostat 0.003

CCM2 isoform 2 (UniProt Q9BSQ5)
inactive: [1] -0.072 | [2] -0.068 | [3] -0.124 | [4] -0.002 | Nexturastat A 0.102 | vemurafenib 0.008 | [5] 0.009 | [6] 0.052 | givinostat -0.003 | barasertib -0.061

CIR1 (UniProt Q86X95)
inactive: [1] -0.04 | [2] -0.38 | [3] 0.047 | [4] -0.018 | Nexturastat A 0.199 | vemurafenib -0.156 | [5] -0.129 | [6] 0.047 | givinostat -0.015 | barasertib -0.105

CLPX (UniProt O76031)
inactive: [1] 0.022 | [2] -0.013 | [3] -0.008 | [4] 0.012 | Nexturastat A 0 | vemurafenib -0.011 | [5] -0.013 | [6] -0.002 | givinostat 0.02 | barasertib -0.013

CDC42BPA isoform 6 (UniProt Q5VT25)
inactive: [1] 0.151 | [2] -0.079 | [3] 0.01 | [4] -0.015 | Nexturastat A 0.123 | vemurafenib 0.004 | [5] 0.141 | [6] -0.013 | givinostat 0.051 | barasertib 0.04

CASP8 isoform 9 (UniProt Q14790)
inactive: [1] -0.054 | [2] -0.092 | [3] 0.017 | [4] -0.049 | Nexturastat A 0.064 | vemurafenib 0 | [5] 0.177 | [6] 0.114 | givinostat 0.115 | barasertib 0

CASP9 (UniProt P55211)
UniProt P55211, sequence (P55211 whole entry, looked up): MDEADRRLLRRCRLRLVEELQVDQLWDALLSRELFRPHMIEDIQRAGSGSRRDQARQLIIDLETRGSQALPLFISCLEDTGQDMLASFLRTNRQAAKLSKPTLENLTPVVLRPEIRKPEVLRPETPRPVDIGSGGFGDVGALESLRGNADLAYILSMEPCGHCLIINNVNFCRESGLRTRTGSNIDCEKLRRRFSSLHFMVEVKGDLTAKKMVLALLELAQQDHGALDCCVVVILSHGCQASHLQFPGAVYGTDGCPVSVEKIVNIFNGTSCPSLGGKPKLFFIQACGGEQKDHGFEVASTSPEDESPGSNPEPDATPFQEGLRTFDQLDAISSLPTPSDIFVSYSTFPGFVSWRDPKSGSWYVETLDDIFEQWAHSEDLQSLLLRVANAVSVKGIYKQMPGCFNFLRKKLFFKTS
inactive: [1] 0.103 | [2] -0.091 | [3] 0.032 | [4] 0.021 | Nexturastat A 0.045 | vemurafenib 0.107 | [5] 0.111

COQ7 (UniProt Q99807)
inactive: [1] 0.028 | [2] 0.086 | [3] 0.02 | [4] 0.018 | Nexturastat A -0.068 | vemurafenib -0.002 | [5] -0.061 | [6] -0.034 | givinostat -0.091 | barasertib 0.023

CHD3 isoform 3 (UniProt Q12873)
UniProt Q12873, sequence (Q12873 whole entry, looked up): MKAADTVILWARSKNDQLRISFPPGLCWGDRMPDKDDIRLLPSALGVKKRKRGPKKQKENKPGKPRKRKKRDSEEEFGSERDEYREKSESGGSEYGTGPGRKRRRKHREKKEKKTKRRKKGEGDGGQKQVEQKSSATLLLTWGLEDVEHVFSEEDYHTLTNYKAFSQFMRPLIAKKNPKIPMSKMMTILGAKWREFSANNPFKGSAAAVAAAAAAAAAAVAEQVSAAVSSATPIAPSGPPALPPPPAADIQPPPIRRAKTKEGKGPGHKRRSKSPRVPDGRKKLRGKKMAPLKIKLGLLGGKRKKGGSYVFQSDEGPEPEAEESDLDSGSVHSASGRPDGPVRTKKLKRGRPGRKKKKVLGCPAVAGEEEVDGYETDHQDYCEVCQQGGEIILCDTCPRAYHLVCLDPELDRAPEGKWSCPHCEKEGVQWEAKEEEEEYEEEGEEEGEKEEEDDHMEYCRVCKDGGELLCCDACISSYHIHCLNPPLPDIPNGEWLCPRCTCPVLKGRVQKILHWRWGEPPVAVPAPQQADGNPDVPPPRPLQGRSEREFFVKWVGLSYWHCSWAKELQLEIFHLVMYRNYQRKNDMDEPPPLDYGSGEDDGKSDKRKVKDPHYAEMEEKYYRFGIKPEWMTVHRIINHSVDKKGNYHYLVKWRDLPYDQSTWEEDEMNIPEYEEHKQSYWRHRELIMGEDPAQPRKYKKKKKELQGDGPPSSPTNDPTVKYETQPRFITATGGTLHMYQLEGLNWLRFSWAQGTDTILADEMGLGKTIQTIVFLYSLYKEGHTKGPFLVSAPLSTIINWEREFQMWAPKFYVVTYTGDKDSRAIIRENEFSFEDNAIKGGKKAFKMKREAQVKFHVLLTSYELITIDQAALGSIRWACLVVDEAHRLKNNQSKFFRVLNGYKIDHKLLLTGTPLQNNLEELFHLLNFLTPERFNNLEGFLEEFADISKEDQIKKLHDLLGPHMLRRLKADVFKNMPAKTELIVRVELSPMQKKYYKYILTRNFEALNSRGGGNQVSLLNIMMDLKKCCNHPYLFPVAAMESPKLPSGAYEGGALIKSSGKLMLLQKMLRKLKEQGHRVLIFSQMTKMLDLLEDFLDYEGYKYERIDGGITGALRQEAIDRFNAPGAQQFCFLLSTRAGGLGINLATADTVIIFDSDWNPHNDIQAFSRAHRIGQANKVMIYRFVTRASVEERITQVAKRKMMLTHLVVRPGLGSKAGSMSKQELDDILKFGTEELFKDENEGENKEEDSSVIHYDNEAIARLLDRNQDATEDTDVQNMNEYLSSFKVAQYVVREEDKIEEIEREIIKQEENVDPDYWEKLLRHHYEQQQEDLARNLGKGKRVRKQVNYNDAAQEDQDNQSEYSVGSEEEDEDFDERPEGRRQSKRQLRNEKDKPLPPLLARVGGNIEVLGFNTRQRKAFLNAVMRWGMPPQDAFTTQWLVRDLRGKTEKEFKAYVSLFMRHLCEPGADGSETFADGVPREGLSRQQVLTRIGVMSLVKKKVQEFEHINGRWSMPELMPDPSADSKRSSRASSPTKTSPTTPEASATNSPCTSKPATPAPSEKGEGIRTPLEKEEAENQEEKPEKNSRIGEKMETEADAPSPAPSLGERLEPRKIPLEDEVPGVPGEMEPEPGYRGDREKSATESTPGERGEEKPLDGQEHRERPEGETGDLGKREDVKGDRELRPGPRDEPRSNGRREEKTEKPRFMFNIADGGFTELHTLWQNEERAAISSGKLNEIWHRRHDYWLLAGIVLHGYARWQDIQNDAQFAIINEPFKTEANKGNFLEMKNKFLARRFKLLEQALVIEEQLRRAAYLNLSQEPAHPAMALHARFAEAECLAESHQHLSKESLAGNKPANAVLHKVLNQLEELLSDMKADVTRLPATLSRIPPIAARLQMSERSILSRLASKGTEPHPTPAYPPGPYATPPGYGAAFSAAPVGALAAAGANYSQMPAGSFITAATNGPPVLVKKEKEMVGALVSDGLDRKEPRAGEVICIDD
inactive: [1] 0.03 | [2] -0.035 | [3] 0.016 | [4] -0.077 | Nexturastat A 0.056 | vemurafenib 0.113 | [5] 0.138 | [6] 0.081 | givinostat 0.226 | barasertib 0.046

CPSF6 isoform 2 (UniProt Q16630)
inactive: [1] 0.054 | [2] 0.02 | [3] -0.027 | [4] 0.02 | Nexturastat A -0.042 | vemurafenib 0.001 | [5] -0.069 | [6] 0.035 | givinostat 0.048 | barasertib -0.042

CSTF2 (UniProt P33240)
inactive: [1] -0.081 | [2] 0 | [3] 0.002 | [4] -0.05 | Nexturastat A 0.026 | vemurafenib 0.016 | [5] -0.053 | [6] 0.004 | givinostat -0.014 | barasertib -0.042

CPSF1 (UniProt Q10570)
active: Nexturastat A 0.453
inactive: [1] -0.017 | [2] 0 | [3] -0.123 | [4] -0.083 | vemurafenib -0.115 | [5] 0.014 | [6] -0.005 | givinostat 0.058 | barasertib -0.024

CDK1 (UniProt P06493)
inactive: [1] 0.017 | [2] -0.017 | [3] 0.004 | [4] 0.036 | Nexturastat A -0.015 | vemurafenib 0.029 | [5] 0.02 | [6] 0.001 | givinostat 0.048 | barasertib 0.001

CA1 (UniProt P00915)
inactive: [1] -0.028 | [2] -0.008 | [3] 0.03 | [4] 0.014 | Nexturastat A -0.051 | vemurafenib 0.048 | [5] 0.016 | [6] -0.039 | givinostat -0.021 | barasertib 0.008

COX15 (UniProt Q7KZN9)
UniProt Q7KZN9, sequence (Q7KZN9 whole entry, looked up): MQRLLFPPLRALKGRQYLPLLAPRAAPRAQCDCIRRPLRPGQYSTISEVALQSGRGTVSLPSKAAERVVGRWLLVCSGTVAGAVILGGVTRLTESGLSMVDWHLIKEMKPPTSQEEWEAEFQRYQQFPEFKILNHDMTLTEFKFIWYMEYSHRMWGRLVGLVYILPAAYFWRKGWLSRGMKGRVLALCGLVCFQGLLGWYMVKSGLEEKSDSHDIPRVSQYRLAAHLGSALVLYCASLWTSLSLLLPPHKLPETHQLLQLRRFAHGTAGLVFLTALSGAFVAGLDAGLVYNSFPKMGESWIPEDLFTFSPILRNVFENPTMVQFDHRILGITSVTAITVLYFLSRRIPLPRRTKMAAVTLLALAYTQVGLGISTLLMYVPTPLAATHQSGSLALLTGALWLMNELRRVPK
inactive: [1] 0.05 | [2] 0.024 | [3] 0.001 | [4] 0.003 | Nexturastat A -0.113 | vemurafenib 0.005 | [5] 0.015 | [6] -0.077 | givinostat -0.008 | barasertib 0.009

CHST11 (UniProt Q9NPF2)
active: [5] 0.384
inactive: [1] 0.019 | [2] 0.099 | [3] 0.189 | [4] 0.047 | Nexturastat A 0.013 | vemurafenib 0.027 | [6] 0.089 | givinostat -0.029 | barasertib 0.049

CDAN1 (UniProt Q8IWY9)
UniProt Q8IWY9, sequence (Q8IWY9 whole entry, looked up): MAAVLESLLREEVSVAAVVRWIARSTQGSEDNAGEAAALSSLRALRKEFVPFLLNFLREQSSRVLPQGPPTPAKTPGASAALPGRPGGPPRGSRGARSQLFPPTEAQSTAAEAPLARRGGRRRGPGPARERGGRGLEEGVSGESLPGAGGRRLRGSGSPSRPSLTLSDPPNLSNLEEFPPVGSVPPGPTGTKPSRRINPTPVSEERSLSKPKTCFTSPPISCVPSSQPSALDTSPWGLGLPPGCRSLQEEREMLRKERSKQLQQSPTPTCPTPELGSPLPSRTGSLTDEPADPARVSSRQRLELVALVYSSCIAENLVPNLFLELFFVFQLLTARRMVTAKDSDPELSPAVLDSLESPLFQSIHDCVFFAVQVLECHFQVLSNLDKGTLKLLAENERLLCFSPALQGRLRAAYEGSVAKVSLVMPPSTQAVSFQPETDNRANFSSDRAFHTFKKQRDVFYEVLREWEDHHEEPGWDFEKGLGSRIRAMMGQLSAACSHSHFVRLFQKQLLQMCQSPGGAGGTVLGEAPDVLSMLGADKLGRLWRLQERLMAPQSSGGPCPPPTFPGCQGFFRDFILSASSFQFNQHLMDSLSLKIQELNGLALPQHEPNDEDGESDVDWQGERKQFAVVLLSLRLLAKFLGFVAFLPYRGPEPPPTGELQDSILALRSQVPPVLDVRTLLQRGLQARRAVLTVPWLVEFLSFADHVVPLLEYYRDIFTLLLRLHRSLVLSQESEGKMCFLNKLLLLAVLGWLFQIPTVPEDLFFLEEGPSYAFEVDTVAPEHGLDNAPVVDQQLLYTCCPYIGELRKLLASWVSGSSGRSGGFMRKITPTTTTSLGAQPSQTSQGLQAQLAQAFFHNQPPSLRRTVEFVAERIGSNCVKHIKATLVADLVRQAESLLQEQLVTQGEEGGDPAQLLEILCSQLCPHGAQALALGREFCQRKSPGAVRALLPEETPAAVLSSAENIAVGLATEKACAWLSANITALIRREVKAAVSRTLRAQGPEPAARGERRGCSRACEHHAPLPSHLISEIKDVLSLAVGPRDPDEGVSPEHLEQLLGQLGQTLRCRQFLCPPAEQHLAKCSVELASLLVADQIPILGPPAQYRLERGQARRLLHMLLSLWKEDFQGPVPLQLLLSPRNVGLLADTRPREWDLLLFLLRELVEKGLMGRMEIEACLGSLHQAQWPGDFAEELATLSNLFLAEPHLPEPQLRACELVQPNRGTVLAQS
inactive: [1] 0.039 | [2] 0.046 | [3] -0.071 | [4] -0.022 | Nexturastat A -0.192 | vemurafenib -0.067 | [5] 0.077 | [6] 0.022 | givinostat 0.023 | barasertib 0.002

CLPP (UniProt Q16740)
inactive: [1] -0.002 | [2] -0.004 | [3] -0.003 | [4] 0.007 | Nexturastat A 0.041 | vemurafenib 0.015 | [5] 0.008 | [6] 0.023 | givinostat 0.003 | barasertib 0.001

CDK6 (UniProt Q00534)
inactive: [1] -0.037 | [2] 0.01 | [3] 0.044 | [4] 0 | Nexturastat A 0.032 | vemurafenib 0.002 | [5] -0.024 | [6] -0.027 | givinostat -0.019 | barasertib -0.018

CD151 (UniProt P48509)
inactive: [1] -0.125 | [2] -0.057 | [3] -0.002 | [4] 0.027 | Nexturastat A -0.159 | vemurafenib -0.103 | [5] 0 | [6] -0.21 | givinostat 0.018 | barasertib -0.052

COX5B (UniProt P10606)
inactive: [1] -0.038 | [2] -0.096 | [3] 0.037 | [4] -0.008 | Nexturastat A -0.043 | vemurafenib 0.037 | [5] -0.044 | [6] 0.013 | givinostat 0.065 | barasertib 0.034

CHERP (UniProt Q8IWX8)
inactive: [1] -0.042 | [2] -0.088 | [3] -0.053 | [4] 0.003 | Nexturastat A -0.006 | vemurafenib 0.018 | [5] 0.127 | [6] 0.075 | givinostat 0.107 | barasertib 0.055

CSE1L (UniProt P55060)
UniProt P55060, sequence (P55060 whole entry, looked up): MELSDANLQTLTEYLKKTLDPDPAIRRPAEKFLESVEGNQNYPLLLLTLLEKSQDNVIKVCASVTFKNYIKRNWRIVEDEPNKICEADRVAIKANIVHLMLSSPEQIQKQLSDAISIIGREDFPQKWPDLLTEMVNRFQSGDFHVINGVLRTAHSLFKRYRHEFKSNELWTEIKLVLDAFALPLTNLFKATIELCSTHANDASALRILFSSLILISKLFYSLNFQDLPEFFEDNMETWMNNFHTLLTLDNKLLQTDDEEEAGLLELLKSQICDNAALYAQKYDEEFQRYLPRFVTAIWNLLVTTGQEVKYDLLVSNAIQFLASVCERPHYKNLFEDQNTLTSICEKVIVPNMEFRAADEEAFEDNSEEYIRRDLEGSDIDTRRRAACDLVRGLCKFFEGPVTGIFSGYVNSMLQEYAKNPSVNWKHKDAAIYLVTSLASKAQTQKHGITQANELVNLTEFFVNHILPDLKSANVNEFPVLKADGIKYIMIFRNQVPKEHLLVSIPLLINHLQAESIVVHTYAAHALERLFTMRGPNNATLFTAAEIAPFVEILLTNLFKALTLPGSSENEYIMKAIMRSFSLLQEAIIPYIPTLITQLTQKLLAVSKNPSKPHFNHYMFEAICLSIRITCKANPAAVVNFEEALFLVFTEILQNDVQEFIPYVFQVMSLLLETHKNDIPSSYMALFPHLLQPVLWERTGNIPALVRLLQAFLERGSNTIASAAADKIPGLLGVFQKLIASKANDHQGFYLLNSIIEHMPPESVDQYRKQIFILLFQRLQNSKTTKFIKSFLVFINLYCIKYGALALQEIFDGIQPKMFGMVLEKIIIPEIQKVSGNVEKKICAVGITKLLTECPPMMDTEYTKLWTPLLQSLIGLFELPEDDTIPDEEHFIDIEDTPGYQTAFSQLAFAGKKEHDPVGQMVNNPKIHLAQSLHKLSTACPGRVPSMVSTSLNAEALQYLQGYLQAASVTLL
inactive: [1] 0.021 | [2] -0.006 | [3] 0.068 | [4] 0.083 | Nexturastat A -0.068 | vemurafenib 0.029 | [5] 0.063 | [6] 0.009 | givinostat 0.004 | barasertib 0.042

CAVIN1 (UniProt Q6NZI2)
inactive: [1] 0.024 | [2] -0.066 | [3] -0.051 | [4] -0.027 | Nexturastat A 0.186 | vemurafenib -0.068 | [5] -0.047 | [6] 0.073 | givinostat 0.041 | barasertib -0.058

CNOT7 (UniProt Q9UIV1)
inactive: [1] 0.046 | [2] -0.043 | [3] 0.075 | [4] 0.014 | Nexturastat A 0.048 | vemurafenib -0.068 | [5] 0.053 | [6] -0.011 | givinostat -0.026 | barasertib 0.004

CDK9 isoform 2 (UniProt P50750)
inactive: [1] 0.053 | [2] -0.067 | [3] -0.001 | [4] -0.084 | Nexturastat A 0.155 | vemurafenib -0.052 | [5] 0.024 | [6] 0.036 | givinostat 0.014 | barasertib 0.002
